Experimental findings from the supplement of paper PMC11732987, “Enantioselective OTUD7B fragment discovery through chemoproteomics screening and high-throughput optimisation” (Communications Chemistry, 2025) are described below.

A number with no mark means an inactive call.

Experiment in all cases: log2 ratio of Biotin-Ahx-Ub-VS probe labelling (fragment/DMSO); higher = less target engagement (more negative = stronger competition), active = hit call of the paper (q ≤ 0.05, log2 ratio ≤ -1)
What all share (details): compound concentration: 200 uM; treatment time: 3 h

The target of assay [1] is T1, OTUD6B (UniProt Q8N6M0).
T1 sequence (whole entry): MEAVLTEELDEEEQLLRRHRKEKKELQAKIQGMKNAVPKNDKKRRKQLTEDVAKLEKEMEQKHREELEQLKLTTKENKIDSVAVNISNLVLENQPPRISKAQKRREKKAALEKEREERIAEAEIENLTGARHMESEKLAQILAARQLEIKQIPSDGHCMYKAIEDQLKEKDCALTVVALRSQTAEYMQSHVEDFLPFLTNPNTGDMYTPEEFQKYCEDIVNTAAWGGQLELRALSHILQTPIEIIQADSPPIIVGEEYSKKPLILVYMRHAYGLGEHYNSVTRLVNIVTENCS
The procedure, abridged:
(§1)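 Triplicate samples of HEK293T lysate, 495 µg each, received fragment at 200 µM or vehicle for 3 h, followed by Biotin-Ahx-Ub-VS (0.5 µM final) for 1 h. After NeutrAvidin enrichment of labelled DUBs and LysC/trypsin digestion, peptides were run by diaPASEF LC-MS/MS. The values are average log2 fragment/vehicle ratios from global-median-normalised Spectronaut label-free quantities, tested by unpaired t-test on proteins having ≥2 unique peptides.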

Assay [2] concerns the target T2, OTUD7B (UniProt Q6GQQ9).
T2 sequence (whole entry): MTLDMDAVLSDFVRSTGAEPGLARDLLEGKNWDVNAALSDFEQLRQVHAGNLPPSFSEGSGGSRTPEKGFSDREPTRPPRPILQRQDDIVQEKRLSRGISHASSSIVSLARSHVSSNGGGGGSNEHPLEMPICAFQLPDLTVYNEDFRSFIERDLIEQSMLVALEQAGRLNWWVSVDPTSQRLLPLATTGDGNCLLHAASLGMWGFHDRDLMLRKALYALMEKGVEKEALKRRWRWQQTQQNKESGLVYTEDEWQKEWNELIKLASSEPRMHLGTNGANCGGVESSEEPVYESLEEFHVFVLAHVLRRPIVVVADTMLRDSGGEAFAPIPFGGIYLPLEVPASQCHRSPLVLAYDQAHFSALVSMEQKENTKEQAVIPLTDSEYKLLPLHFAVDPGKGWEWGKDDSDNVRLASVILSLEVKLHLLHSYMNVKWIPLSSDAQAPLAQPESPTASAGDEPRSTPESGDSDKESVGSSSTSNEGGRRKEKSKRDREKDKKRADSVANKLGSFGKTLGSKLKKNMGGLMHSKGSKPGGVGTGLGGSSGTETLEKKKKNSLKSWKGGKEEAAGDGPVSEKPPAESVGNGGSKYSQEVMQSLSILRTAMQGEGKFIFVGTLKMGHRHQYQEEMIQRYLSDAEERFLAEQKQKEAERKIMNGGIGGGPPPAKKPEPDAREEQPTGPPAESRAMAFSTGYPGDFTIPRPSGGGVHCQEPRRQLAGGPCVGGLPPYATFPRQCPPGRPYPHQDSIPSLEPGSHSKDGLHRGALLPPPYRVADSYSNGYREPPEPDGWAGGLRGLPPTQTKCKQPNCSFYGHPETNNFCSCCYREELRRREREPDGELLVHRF
Put shortly: as §1

In assay [3] the target is PRPF8 (UniProt Q6P2Q9). Put shortly: as §1
The target of assay [4] is T3, PSMD7 (UniProt P51665).
T3 sequence (whole entry): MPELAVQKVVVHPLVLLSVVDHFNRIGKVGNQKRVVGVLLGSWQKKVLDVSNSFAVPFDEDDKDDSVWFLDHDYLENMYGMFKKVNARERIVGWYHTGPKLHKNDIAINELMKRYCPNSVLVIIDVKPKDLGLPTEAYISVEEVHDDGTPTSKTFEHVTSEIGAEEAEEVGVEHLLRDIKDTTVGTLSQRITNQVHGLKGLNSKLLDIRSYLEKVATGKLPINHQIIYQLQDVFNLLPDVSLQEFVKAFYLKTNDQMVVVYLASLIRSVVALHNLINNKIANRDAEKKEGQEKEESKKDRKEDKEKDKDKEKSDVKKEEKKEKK
The procedure, abridged: as §1

The target in assay [5] is UCHL1 (UniProt P09936). The procedure, abridged:
as §1

The target of assay [6] is T4, UCHL3 (UniProt P15374).
T4 sequence (whole entry): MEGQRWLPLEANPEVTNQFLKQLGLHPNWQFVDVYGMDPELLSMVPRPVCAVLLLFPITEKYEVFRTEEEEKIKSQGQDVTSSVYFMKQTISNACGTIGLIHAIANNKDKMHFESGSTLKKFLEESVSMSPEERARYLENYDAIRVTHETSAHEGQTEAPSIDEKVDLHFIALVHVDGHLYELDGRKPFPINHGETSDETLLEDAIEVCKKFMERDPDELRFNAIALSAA
The procedure, abridged: as §1

Assay [7] has as its target T5, UCHL5 (UniProt Q9Y5K5).
T5 sequence (whole entry): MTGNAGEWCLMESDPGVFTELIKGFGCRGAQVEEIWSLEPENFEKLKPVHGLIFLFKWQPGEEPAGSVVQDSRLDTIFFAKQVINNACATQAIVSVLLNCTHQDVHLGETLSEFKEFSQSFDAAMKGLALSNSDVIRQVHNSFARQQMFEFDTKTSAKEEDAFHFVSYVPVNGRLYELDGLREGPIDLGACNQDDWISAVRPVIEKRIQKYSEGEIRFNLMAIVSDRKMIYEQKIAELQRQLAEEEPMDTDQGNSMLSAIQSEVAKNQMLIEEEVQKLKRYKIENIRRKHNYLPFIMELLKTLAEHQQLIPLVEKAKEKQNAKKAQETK
Put shortly: as §1

Assay [8] concerns the target USP10 (UniProt Q14694). Put shortly: as §1
Assay [9] addresses T6, USP15 (UniProt Q9Y4E8).
T6 sequence (whole entry): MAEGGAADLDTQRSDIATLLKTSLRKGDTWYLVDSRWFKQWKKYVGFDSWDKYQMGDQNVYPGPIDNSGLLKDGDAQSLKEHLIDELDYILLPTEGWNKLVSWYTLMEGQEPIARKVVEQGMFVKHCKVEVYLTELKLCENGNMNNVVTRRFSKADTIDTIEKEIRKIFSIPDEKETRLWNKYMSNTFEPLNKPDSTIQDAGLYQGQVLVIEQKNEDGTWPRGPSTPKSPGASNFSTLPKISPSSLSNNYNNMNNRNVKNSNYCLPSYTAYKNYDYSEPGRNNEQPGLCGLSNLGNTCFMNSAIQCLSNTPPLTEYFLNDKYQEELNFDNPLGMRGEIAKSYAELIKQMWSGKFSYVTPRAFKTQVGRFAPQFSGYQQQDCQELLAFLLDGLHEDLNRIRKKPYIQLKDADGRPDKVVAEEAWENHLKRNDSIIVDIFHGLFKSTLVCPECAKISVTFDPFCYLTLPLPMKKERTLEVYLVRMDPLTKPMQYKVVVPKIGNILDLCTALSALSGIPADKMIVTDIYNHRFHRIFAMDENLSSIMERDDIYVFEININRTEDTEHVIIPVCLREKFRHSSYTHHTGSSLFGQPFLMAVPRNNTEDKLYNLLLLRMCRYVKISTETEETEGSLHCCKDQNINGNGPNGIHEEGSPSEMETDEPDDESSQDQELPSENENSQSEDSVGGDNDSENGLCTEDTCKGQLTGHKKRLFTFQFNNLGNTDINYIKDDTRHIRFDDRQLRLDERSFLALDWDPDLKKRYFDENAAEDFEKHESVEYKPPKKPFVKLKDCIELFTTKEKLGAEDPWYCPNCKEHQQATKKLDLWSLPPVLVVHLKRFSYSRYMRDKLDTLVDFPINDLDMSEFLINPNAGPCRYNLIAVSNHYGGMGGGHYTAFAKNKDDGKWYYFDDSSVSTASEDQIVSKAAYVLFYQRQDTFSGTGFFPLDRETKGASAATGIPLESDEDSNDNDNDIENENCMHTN
The procedure, abridged: as §1

Assay [10] has as its target USP16 (UniProt Q9Y5T5). The procedure, abridged:
as §1

USP10, sequence (Q14694 whole entry): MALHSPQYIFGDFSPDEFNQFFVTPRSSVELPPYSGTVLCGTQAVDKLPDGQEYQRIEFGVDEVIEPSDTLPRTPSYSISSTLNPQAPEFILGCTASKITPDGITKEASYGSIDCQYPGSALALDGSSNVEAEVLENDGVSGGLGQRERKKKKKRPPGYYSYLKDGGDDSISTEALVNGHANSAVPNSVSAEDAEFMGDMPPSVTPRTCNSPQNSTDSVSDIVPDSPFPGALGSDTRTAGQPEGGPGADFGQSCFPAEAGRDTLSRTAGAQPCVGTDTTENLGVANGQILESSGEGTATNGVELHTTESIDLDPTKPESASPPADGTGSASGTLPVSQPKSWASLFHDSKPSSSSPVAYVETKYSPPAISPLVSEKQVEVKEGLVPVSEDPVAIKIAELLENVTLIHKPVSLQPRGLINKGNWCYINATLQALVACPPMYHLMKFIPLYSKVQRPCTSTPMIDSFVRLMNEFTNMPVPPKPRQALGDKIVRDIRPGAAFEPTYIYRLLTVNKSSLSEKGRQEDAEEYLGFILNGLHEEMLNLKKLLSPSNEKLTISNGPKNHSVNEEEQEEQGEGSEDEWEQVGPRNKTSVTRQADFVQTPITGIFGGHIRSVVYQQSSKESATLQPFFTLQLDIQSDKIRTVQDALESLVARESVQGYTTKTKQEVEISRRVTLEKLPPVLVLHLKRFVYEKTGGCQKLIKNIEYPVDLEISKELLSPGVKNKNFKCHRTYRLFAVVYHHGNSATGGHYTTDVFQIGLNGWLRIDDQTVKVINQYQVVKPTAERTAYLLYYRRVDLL
UCHL1, sequence (P09936 whole entry, looked up): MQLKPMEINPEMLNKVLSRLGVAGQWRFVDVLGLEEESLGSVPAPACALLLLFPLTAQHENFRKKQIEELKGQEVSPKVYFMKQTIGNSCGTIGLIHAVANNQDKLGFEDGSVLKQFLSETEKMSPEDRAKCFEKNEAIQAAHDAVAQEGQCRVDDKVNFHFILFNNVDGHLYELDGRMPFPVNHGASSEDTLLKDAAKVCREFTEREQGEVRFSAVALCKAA
USP16, sequence (Q9Y5T5 whole entry, looked up): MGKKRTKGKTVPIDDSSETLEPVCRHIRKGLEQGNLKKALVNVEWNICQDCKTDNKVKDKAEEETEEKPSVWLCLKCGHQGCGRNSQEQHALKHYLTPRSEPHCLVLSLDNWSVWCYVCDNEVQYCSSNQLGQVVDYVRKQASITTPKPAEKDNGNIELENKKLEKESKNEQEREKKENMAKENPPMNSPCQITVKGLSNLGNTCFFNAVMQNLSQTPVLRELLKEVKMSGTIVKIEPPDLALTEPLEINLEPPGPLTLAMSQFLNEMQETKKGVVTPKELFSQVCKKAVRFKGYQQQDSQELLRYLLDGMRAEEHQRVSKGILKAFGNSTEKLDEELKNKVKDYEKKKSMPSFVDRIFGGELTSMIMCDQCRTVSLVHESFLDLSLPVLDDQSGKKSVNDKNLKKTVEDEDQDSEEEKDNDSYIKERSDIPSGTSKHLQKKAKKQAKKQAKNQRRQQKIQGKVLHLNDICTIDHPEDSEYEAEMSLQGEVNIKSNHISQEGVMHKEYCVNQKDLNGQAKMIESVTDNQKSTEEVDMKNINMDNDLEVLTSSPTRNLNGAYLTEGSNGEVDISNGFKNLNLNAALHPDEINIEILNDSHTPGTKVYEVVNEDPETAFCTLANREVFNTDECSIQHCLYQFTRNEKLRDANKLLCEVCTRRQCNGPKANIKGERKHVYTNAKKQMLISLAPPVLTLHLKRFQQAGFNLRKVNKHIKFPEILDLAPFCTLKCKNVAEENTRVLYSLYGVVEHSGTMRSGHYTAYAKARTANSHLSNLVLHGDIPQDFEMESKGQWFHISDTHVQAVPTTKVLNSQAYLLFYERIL

In the case of `O=C(CCl)N1CCN2C(=O)CCC2C1` (stereo not given), the “log2 ratio of Biotin-Ahx-Ub-VS probe labelling” value (“log2 ratio” below) in assay [1] was -0.158; in assay [2], -0.49; in [3], -0.164; in [4] it was -0.288; in assay [5], -1.64 (active); in assay [6], 0.118. The “log2 ratio” value is -0.0709 in assay [7], -0.195 in assay [8], -0.15 in assay [9] and 0.00152 in assay [10].

Take `CC(=O)Nc1ccc(NC(=O)CCl)cc1`: the “log2 ratio” value is -0.276 in [1]; -1.13 (active) in [2]; 0.0134 in assay [3]; -0.163 in assay [4]; -0.918 in assay [5]; 0.206 in [6]. In addition, the “log2 ratio” value in assay [7] was -0.201; in assay [8], -0.113; in assay [9], -0.154; in assay [10] it was -0.288.

With `Cn1cc(CN(Cc2ccc(Cl)cc2)C(=O)CCl)cn1`, the “log2 ratio” value in [1] was -0.0472; in assay [2], -0.238; in assay [3] it was 0.208; in assay [4], 0.0391; in assay [5] it was -0.602; in assay [6], 0.113. Further, the “log2 ratio” value in assay [7] was -0.221; in [8], -0.0261; in assay [9], -0.272; in assay [10] it was -1.17 (active).

On to `COc1cccc(CN(C)C(=O)CCl)c1`, for which the “log2 ratio” value in assay [1] was -0.198; in assay [2], -0.364; in assay [3] it was -0.0045; in assay [4], -0.109; in assay [5] it was -1.22 (active); in assay [6], 0.229. Moreover, the “log2 ratio” value was -0.0244 in [7], -0.22 in [8], -0.251 in assay [9] and 0.142 in [10].

Turning to `O=C(CCl)Nc1cccc2ncccc12`, the “log2 ratio” value in [1] is -0.0779; in assay [2], -1 (active); in assay [3] it was -0.308; in assay [4], -0.0733; in [5], -1.25 (active); in assay [6], 0.101. Also, the “log2 ratio” value is -0.321 in assay [7], 0.0543 in assay [8], -0.178 in assay [9] and 0.52 in assay [10].

Regarding `O=C(CCl)N(C1=CCCCC1)C1CC1`, the “log2 ratio” value in assay [1] is -0.00924; in assay [2], -0.39; in assay [3], 0.215; in assay [4], 0.0445; in assay [5], -1.24 (active); in assay [6], 0.218. Besides, the “log2 ratio” value in [7] is -0.186; in [8], -0.112; in assay [9], -0.209; in [10], -0.193.

For `Cl.O=C(CCl)N1CCC(Cc2nccs2)C1` (stereo not given), the “log2 ratio” value in assay [1] is -0.205; in assay [2], -0.436; in assay [3] it was -0.0505; in assay [4], -0.315; in assay [5], -1.01 (active); in [6], -0.0765. Also, the “log2 ratio” value in [7] is -0.293; in assay [8], 0.0972; in assay [9], -0.249; in assay [10] it was 0.355.
